Structures are written as SMILES. Several values for one entry are separate records, joined by “and”; a condition that tells them apart may be missing. Equal values may be shown once. Records with an inconclusive call do not appear. Activity calls are given as the source filed them. The call rests on the fitted dose curve; in most records, active means well fitted cell-killing curve with a large enough effect in the repeat runs; inconclusive means weak or mixed curves, or effect the other way; inactive means flat fitted curve, though single readings scatter.
On the % scale 0 is the no-effect control and ±100 the full control effect; potency means the concentration at half of the fitted maximal effect.

The assay can be described thus: qHTS RealTime-Glo MT Cell Viability Assay in HEK293 cells - 40 hour (AID 1224874). Further: nearly all actives have a fitted effect of over 50% in size. Conditions: RealTime-Glo luminescence; max response: hits give low values. An excerpt:
U.S. Tox21 Program National Center for Advancing Translational Sciences [NCATS] NIH Chemical Genomics Center [NCGC] U.S. Environmental Protection Agency [EPA] National Institutes of Environmental Health Sciences [NIEHS] National Toxicology Program [NTP] U.S. Food and Drug Administration [FDA] Tox21 Assay Overview: Measure of cell viability is critical in the cell-base assay. Analysis of cell viability is necessary for the characterization of cell responses to cytotoxic drugs and environmental stress. A RealTime-Glo MT Cell Viability Assay to monitor cell viability in real time of continues cell culture during 40 hours of compound treatment was used to screen Tox21 10K library compounds in Hek293 cells. The RealTime-Glo MT Cell Viability Assay is a nonlytic, homogeneous, bioluminescent method to measure cell viability in real time using a simple, plate-based method. The assay involves adding NanoLuc luciferase and a cell-permeant prosubstrate to cells in culture. Viable cells reduce the proprietary prosubstrate to generate a substrate for NanoLuc luciferase. This substrate diffuses from cells into the surrounding culture medium, where it is rapidly used by the NanoLuc Enzyme to produce a luminescent signal. The signal correlates with the number of viable cells, making the assay well suited for cytotoxicity studies.
Tox21 Assay Protocol Summary: The mixture of Hek293 cell suspension and reagents were dispensed at 600cells/6 ul/well in 1536-well tissue culture treated black solid bottom plates using a Multidrop dispenser. After the assay plates were incubated at a 37 C/5% CO2 incubator for 5 hours, 23 nL of compounds dissolved in DMSO, positive and negative controls was transferred to the assay plate by a pintool work station. The plates were incubated at 37 C for 40 hours. The luminescence intensity were measured at 0h, 8h, 16h, 24h, 32h and 40h time points using ViewLux plate reader during compound treatment.
For the molecule `CN(CCO)CCO`, the max response is -0.53% (inactive).

For `Cn1c(N)nc2c3cccnc3ccc21`, the max response was -11% (inactive).

For `CCOC(=O)C(Cl)Cc1cc(-n2nc(C)n(C(F)F)c2=O)c(F)cc1Cl` (stereo not given), the max response is 2.36% (inactive).

Regarding `Cn1c(CCCC(=O)O)nc2cc(N(CCCl)CCCl)ccc21`, the max response was 1.4% (inactive).

On to `NCCOS(=O)(=O)O`, for which the max response was 1.3% (inactive).

With `O=C(NC(O)C(Cl)(Cl)Cl)NC(O)C(Cl)(Cl)Cl` (stereo not given), the max response was 0.623% (inactive).

With `CCCCCCCC(=O)Cl`, the max response is 5.36% (inactive).

On to `COc1ccc(C=O)cc1O`, for which the max response is 0.952% (inactive).

As for `CC(C)C(C)(N)C#N` (stereo not given), the max response was -5.83% (inactive).

With `CCNc1nc(NCC)nc(SC)n1`, the max response was -13.3% (inactive).

Take `C=CCC1(C(C)CC)C(=O)NC(=O)NC1=O` (stereo not given): the max response was 5.74% (inactive).

Turning to `CN1COCN(Cc2cnc(Cl)s2)/C1=N\[N+](=O)[O-]`, the max response was 7.06% (inactive).

Regarding `CCN(CC)C1CCCCC1`, the max response was 2.39% (inactive).

As for `COc1cc(CC(C)N)cc(OC)c1OC` (stereo not given), the max response is -3.07% (inactive).

As to `CCC(=O)OC1(c2ccccc2)CCN(C)CC1`, the max response was -7.76% (inactive).

Regarding `NNC(N)=O`, the max response is 0.384% (inactive).

For the molecule `CC[C@@H](CO)NC(=O)[C@@H]1C=C2c3cccc4[nH]cc(c34)C[C@H]2N(C)C1`, the max response was 1.11% (inactive).

Regarding `CN(C)CCN(C)C`, the max response was 7.83% (inactive).

Consider `CCN(CCO)CCn1c(Cc2ccccc2)nc2c1c(=O)n(C)c(=O)n2C`, for which the max response is -42.2% (inactive).

`NCC1(CC(=O)O)CCCCC1`: the max response is 1.23% (inactive).

As to `c1cncc([C@@H]2CCCCN2)c1`, the max response is 9.53% (inactive).

On to `COC1=CC(=O)O[C@@H](/C=C/c2ccccc2)C1`, for which the max response is -17.5% (inactive).

`[O-][Br+2]([O-])O`: the max response is 3% (inactive).

For the molecule `CCCC(C)(COC(N)=O)COC(N)=O`, the max response is 2.95% (inactive).

`CCCN1CCC[C@@H]2Cc3[nH]ncc3C[C@H]21`: the max response is 2.6% (inactive).

On to `O=C1CC(=O)NC(=O)N1`, for which the max response was 12.1% (inactive).

Turning to `CS(=O)(=O)c1ccc(C(=O)C2C(=O)CCCC2=O)c(Cl)c1COCC(F)(F)F`, the max response is 2.82% (inactive).

In the case of `C/C(=N\NC(=O)Nc1cc(F)cc(F)c1)c1ncccc1C(=O)O`, the max response is -7.58% (inactive) and 0.112% (inactive).

Take `CC1NCCOC1c1ccccc1` (stereo not given): the max response was 4.25% (inactive).

In the case of `CC(=O)CN(CC(C)=O)N=O`, the max response is 5.04% (inactive).

On to `O=C(Cl)C(Cl)Cl`, for which the max response is 1.34% (inactive).

For `CCNP(=S)(OC)O/C(C)=C/C(=O)OC(C)C` (stereo not given), the max response is -13.5% (inactive).

On to `CCC(CC)(CNC(=O)CCCO)c1cccc(OC)c1`, for which the max response was 4.41% (inactive).

On to `CCC1(CC)C(=O)C=CNC1=O`, for which the max response was 1.59% (inactive).

Regarding `CC(C)(C1CCC(O)CC1)C1CCC(O)CC1` (stereo not given), the max response is -18.7% (inactive).

Turning to `C=C(C)[C@H]1CN[C@H](C(=O)O)[C@H]1CC(=O)O`, the max response is 0.763% (inactive).

Take `CCOC(=O)c1ncn2c1CN(C)C(=O)c1c(I)cccc1-2`: the max response is 1.2% (inactive).

For the molecule `CN=CNc1ccc(C)cc1C`, the max response was 5.53% (inactive).

In the case of `CC(=O)OCC1=C(C(=O)O)N2C(=O)[C@@H](N)[C@H]2SC1`, the max response is 21.8% (inactive).

As to `O=C1C2CC=CCC2C(=O)N1SC(Cl)(Cl)Cl` (stereo not given), the Potency is 43.5 µM (active) and 3.41 µM (active).
